The campaign covered roughly 310,000 compounds. About 14,000 (4.5%) showed an effect of 50% or more. The effect is printed as a negative number. Many of the other results were omitted from the sample, so strong results are more common in it than they were.
Target: human ether-à-go-go-related gene (hERG) potassium channel (human, UniProt Q12809)
Test: primary screen, population patch clamp on CHO cells stably expressing hERG; higher = less effect of the substance
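Note: peak tail current of the secondary pulse compared with the same well before compound.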

Chain of human ether-à-go-go-related gene (hERG) potassium channel (Q12809 whole entry, looked up): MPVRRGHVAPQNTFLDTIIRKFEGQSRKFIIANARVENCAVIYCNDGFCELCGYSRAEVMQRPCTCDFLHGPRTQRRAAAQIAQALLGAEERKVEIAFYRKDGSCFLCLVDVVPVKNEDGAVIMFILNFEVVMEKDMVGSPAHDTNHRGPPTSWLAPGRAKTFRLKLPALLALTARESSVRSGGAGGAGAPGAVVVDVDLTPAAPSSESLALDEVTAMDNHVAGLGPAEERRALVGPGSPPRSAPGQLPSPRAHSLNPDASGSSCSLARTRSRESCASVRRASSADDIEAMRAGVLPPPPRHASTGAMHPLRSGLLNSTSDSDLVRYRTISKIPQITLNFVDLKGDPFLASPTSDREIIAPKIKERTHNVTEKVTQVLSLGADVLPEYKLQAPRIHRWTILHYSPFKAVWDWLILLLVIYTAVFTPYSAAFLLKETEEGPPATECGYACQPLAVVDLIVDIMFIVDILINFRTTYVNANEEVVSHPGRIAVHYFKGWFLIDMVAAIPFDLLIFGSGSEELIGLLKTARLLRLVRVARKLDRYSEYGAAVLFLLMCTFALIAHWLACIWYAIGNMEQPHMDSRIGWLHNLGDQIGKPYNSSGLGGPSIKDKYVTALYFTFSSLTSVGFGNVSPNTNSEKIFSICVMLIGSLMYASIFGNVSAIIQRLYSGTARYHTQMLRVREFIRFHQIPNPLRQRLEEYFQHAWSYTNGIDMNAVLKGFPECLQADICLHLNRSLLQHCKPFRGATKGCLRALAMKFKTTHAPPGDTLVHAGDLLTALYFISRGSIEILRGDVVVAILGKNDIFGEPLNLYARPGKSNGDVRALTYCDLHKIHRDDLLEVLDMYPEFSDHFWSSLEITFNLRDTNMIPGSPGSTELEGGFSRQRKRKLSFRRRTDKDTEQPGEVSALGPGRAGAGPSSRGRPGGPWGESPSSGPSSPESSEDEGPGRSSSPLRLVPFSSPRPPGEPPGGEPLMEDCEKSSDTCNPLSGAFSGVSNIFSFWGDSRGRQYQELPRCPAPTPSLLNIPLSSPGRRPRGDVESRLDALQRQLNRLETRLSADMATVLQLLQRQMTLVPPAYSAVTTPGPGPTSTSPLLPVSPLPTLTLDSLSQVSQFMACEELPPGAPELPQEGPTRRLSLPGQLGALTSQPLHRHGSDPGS

SMILES	hERG current change (%, negative = inhibition) at 10uM [%]
Cn1c(CN2CCCCC2)nc2cc(NC(=O)c3ccccc3Cl)ccc21	-8.74
Cc1cccc(NC(=O)CCCCCN2C(=O)[C@@H]3Cc4ccccc4CN3C2=O)c1	-21.7
COc1cc(C(=S)N2CCOCC2)ccc1OC(=O)c1cc(OC)c(OC)c(OC)c1	21.8
CCC1CCc2sc(C(=O)NCC3CCCO3)cc2C1 (stereo not drawn)	-12.1
N#Cc1cc2ccccc2nc1SCC(=O)Nc1ccc(S(=O)(=O)N2CCCC2)cc1	6.03
COc1ccc(NC(=O)CN(C)C(=O)c2ccc(NC3CC3)c([N+](=O)[O-])c2)cc1	-72.8
CCOC(=O)C1CCCN(Cc2c(C(=O)N3CCOCC3)nc3ccccn23)C1 (stereo not drawn)	8.12
Cc1ccccc1CN1C[C@@H]2C[C@@H](c3ccc4nsnc4c3)N3CCC[C@@]23C1=O	-18.1
CCCN1C(=O)c2ccccc2NC1c1ccc(C)cc1 (stereo not drawn)	-4.35
Cl.ClC(CCN1CCN(Cc2ccccc2)CC1)c1ccccc1 (stereo not drawn)	-20.6
O=C(CSc1nccn(-c2ccc(Br)cc2)c1=O)NC1CCCC1	13.7
O=C(N/N=C/c1ccc(OC2CSC2)cc1)c1ccccc1	-13.6
O=C(c1ccco1)N1CCN(C(=O)C2CC(c3ccccc3F)=NO2)CC1 (stereo not drawn)	-18.3
CCn1c(COc2ccccc2OC)nc2ccccc21	2.28
CCC(C)n1c(SCC(=O)/C(C#N)=C(\C)N)nc2ccccc2c1=O (stereo not drawn)	-15.3
Cc1cc(C)cc(NC(=S)N2CCN(c3ccc(F)cc3)CC2)c1	-8.95
COc1ccccc1-c1coc2c(CN3CCOCC3)c(O)ccc2c1=O	8.17
COC1CCN(C(=O)CC2C(=O)NCCN2CC(C)(C)C)CC1 (stereo not drawn)	18.5
C=CCNC(=O)c1c(N)n(-c2cccc(S(N)(=O)=O)c2)c2nc3ccccc3nc12	-4.04
CCCCN1C(=O)c2ccc(C(=O)Nc3c(N)n(CCCC)c(=O)n(C)c3=O)cc2C1=O	-51.9
CC(C)(C#CCN1CCCCC1)OCCOC(c1ccccc1)c1ccccc1.Cl	-21.3
CC1(C)Cc2c(cnn2-c2cccc(F)c2)C(NC(=O)CSc2ccncc2)C1 (stereo not drawn)	-56.5

SMILES	hERG current change (%, negative = inhibition) at 10uM [%]
Cc1ccc2[nH]c(=O)c3cc(C(=O)NCC4CCCO4)sc3c2c1 (stereo not drawn)	-3.5
CCOC(=O)c1[nH]c2ccc(Br)cc2c1NC(=O)CCN1CCN(C(=O)OCC)CC1	-44
O=C(/C=C/c1cccc(F)c1)N1CCN(c2ccccn2)CC1	-118
O=C(/C=C/c1ccccc1[N+](=O)[O-])N1CCN(c2ccc(F)cc2)CC1	-56.5
CCn1c(=O)cc(SCC(=O)NCCC2=CCCCC2)c2ccccc21	-6.46
CCOc1ccc(NC(=O)CSc2ccc3nnc(-c4cccnc4)n3n2)cc1	-54.7
COc1cccc2cc(C(C)N(CCCN3CCOCC3)C(=S)Nc3cccc(C)c3)oc12 (stereo not drawn)	14.8
CC(=O)n1cc([C@H]2C=C(C(=O)N3CCN(Cc4ccc5c(c4)OCO5)CC3)O[C@@H](OCc3ccc(CO)cc3)C2)c2ccccc21	3.43
COCOc1cc(O)c(C(=O)/C=C/c2ccccc2)c(OCOC)c1	4.67
CCC[C@@H]1CCCO[C@@](C(=O)NCc2ccccn2)(C(F)(F)F)C1	-1.97
O=C(C1=C[C@H](c2ccccc2)C[C@H](OCCCCO)O1)N1CCN(Cc2ccc3c(c2)OCO3)CC1	-41.8
Cc1ccc(NC(=O)Cc2ccccc2Cl)cc1S(=O)(=O)N(C)C	0.299
O=C(C1CCC1)N1CCN(c2ccnc3cc(Cl)ccc23)CC1	-71.4
O=C(Cn1cncn1)N/N=C/c1cccc2ccccc12	-4.06
CCn1nnc(NC(=O)c2ccc(-c3ccc(Cl)cc3)o2)n1	-53.5
O=C(NCCO)c1cc([N+](=O)[O-])cc2c1C=Cc1ccccc1O2	-31.4
O=C(c1cccs1)N1CCN(Cc2ccccc2[N+](=O)[O-])CC1	-17.7
O=C(CCC1CCCCC1)NCCN1C2=NC[C@H](Cc3ccccc3)N2C[C@H]1Cc1ccc(O)cc1	-42
O=C(NC1CCN(S(=O)(=O)c2ccc(Cl)cc2)CC1)c1cccnc1	0.584
Cc1cc(NC(=O)CSc2nc(-c3ccccc3)c(C#N)c(=O)[nH]2)no1	-0.629
CC(=O)n1cc([C@@H]2C=C(C(=O)N3CCN(Cc4ccc5c(c4)OCO5)CC3)O[C@H](OCCCCO)C2)c2ccccc21	-50.2
CC(=O)N1CCC(N(CCN2CCOCC2)C(=S)Nc2c(C)cccc2C)CC1	8.51

SMILES	hERG current change (%, negative = inhibition) at 10uM [%]
CCC(=O)N1CCN(c2ccc(NC(=O)COc3cccc(C)c3C)cc2)CC1	-12
Cl.NC(N)=NC(N)=Nc1ccc(SC(F)(F)F)cc1	-21.3
O=S(=O)(c1ccc(F)cc1)c1nc(-c2ccccc2F)oc1N1CCCCC1	-20
CCOC(=O)C1CCN(C(=O)c2cc(OCC)c(OCC)c(OCC)c2)CC1	-3.3
COc1cccc(-n2c(Cc3cc(=O)[nH]c(=O)[nH]3)nnc2SCC(=O)N2CCCCCC2)c1	0.34
Cc1cccc(CC(=O)NCCS(=O)(=O)N2CCN(c3cccc(Cl)c3)CC2)c1	-20.2
COc1ccc(-c2cc(C(F)(F)F)c3c(N)c(C(=O)NCCSC)sc3n2)cc1	-10.7
CCN(CC(=O)Nc1c(C(=O)OC)[nH]c2ccc(C)cc12)c1ccc2c(c1)OCO2	2.19
CCCc1nc2ccccc2c(=O)n1-c1ccc(C(=O)OCC)cc1	13.5
Cn1c(CCN2CCCCC2)nc2cc(NS(=O)(=O)c3ccc(F)cc3)ccc21	-67.6
COc1ccc(CN2C(=O)CN=C2Nc2cc(C)ccc2C)cc1.Cl	1.79
O=C(Nc1ccnn1C1CCN(Cc2ccc(CO)o2)CC1)c1ccccc1Cl	-0.636
CN(C(=O)CC1C(=O)NCCN1Cc1ccc(F)cc1Cl)C1CCCCC1 (stereo not drawn)	-2.68
CC(C)C[C@@]12C(=O)N(c3cccc(Cl)c3)C(=O)N1[C@H](c1ccc(Br)cc1)[C@@H]1C(=O)N(C(C)(C)C)C(=O)[C@@H]12	22.7
CCOc1ccc(-c2cc(N)n(S(=O)(=O)c3ccc(OC)cc3)n2)cc1	10.7
CN(C)/C=C/C(=O)c1ccc(C(F)(F)F)cc1F	15.3
Cc1ccc(C)c(NC(=O)CN(C)S(=O)(=O)c2ccc(F)cc2)c1	3.47
CCCc1ccc(Oc2c(-c3ccc(O)c(C)c3O)n[nH]c2C)cc1	-13.2
O=C(NNC(=O)c1ccc([N+](=O)[O-])cc1)c1ccc(Br)cc1	14.5
Cc1ccc(CNC(=O)CCC2CCCN(Cc3cccc4ncccc34)C2)o1 (stereo not drawn)	-22.4
CC(C)(O)C#Cc1ccc(C(=O)NCCc2ccc(S(N)(=O)=O)cc2)cc1	13.6
Cc1cccc(C(=O)N/N=C/c2ccc(OC3CSC3)cc2)c1	-92.4

SMILES	hERG current change (%, negative = inhibition) at 10uM [%]
CC1(C)CC(=O)C(C=NCCN2CCN(C(=O)Cc3ccccc3)CC2)=C(O)C1	-24.8
COCc1ccc(C(=O)NC2CC(C)(C)Cc3c2cnn3-c2ccc(OC)cc2)o1 (stereo not drawn)	-29.3
CCc1ccc(CN(C)CC(=O)Nc2ccc3c(c2)CCC3)cc1	9.39
COc1ccc(S(=O)(=O)N2CCOCC2)cc1C(=O)Nc1cc(C)on1	2.19
O=C(c1ccc(OC2CCN(C/C=C/c3ccc(F)cc3)CC2)cc1)N1CCCC1	-75.5
CC(C)(CNC(=O)c1cc(-c2ccc(Cl)s2)nc2ccccc12)N1CCOCC1	-55.1
Cc1ccc(C(=O)COC(=O)c2ccccc2N2C(=O)C3C4CCC(C4)C3C2=O)cc1C (stereo not drawn)	-19.2
Cc1ccc(CN2CCN(C(=O)c3ccncc3)CC2)cc1.O=C(O)C(=O)O	-0.159
O=C(N/N=C/c1ccc(OC(=O)c2cccs2)cc1)c1ccc(F)cc1	10
CCCCN(C)CCCNC(=O)CN1N=C(c2ccc(Cl)cc2)CCC1=O	-56.7
O=C1CNC(=O)/C(=C\c2ccccc2)N1	11.8
Cc1ccc(CN2CCN(CC(=O)NCc3ccc(Cl)cc3)C2=O)cc1	-50.4
Cc1nc(CCNC(=O)COc2ccccc2)cs1	17.2
O=C(c1cc(-c2ccc(Cl)cc2Cl)on1)N1CCOCC1	-9.72
COc1ccccc1/C=C/C(=O)NCC(=O)N/N=C/c1ccccc1[N+](=O)[O-]	-36.9
Cn1c(C2=C(O)CN(c3ccccc3)C2=N)nc2ccccc21	-13.2
COC(=O)c1cc(CSc2nnc(NC3CCCCC3)s2)oc1C	-10.1
Cc1cc(C)cc(NC(=O)CCCCCN2C(=O)[C@@H]3Cc4ccccc4CN3C2=O)c1	-51.9
CCOc1ccc(OCc2cccc(C(=O)N(CC)CC)c2)cc1	-67.6
Cc1nonc1OCCNc1ccc([N+](=O)[O-])cc1	-40.7
Cc1sc2ncnc(N3CCC(C(=O)Nc4ccc(C#N)c(Cl)c4)CC3)c2c1C	-7.2
